The text below walks through data of ChEMBL document CHEMBL3988442, “University of Dundee, Small-Polar-MMV Screening Library” (2021).

For some of these results: Measured potencies and affinities stand elsewhere.

What all share (parameters): scale not given: direction of the effect not stated beside the values
In test [1] the target is Protein translocase subunit SecA (Escherichia coli (strain K12)) (UniProt P10408). Put plainly: Assay to Identify E. coli SecA ATPase Inhibitors. Particulars: 30 µM. Type of test: functional.
Chain of Protein translocase subunit SecA (Escherichia coli (strain K12)) (P10408 whole entry): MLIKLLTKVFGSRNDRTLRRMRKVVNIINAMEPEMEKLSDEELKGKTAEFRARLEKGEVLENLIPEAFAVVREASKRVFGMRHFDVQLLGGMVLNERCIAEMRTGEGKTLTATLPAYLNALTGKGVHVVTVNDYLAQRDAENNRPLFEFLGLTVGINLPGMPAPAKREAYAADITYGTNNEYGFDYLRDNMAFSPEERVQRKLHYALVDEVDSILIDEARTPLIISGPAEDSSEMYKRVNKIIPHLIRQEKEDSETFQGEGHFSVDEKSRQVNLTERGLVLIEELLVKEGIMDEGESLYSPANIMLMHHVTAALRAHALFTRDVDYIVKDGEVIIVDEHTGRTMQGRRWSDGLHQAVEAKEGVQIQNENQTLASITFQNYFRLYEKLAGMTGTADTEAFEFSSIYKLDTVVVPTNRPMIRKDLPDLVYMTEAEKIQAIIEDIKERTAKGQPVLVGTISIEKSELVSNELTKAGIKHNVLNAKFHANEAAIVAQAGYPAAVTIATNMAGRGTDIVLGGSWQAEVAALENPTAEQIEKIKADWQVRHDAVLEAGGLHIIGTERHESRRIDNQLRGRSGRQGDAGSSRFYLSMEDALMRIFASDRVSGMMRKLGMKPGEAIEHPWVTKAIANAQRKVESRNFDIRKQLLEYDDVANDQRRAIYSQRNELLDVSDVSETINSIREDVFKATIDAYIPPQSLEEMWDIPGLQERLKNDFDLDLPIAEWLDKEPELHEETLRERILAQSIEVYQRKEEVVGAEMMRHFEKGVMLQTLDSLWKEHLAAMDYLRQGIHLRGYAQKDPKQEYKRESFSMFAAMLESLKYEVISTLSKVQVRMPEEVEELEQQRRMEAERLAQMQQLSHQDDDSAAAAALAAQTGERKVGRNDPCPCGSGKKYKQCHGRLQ
Test [2] deals with T1, Ubiquitin-activating enzyme e1, putative (Leishmania donovani (strain BPK282A1)) (UniProt E9BSI1).
T1 sequence (whole entry): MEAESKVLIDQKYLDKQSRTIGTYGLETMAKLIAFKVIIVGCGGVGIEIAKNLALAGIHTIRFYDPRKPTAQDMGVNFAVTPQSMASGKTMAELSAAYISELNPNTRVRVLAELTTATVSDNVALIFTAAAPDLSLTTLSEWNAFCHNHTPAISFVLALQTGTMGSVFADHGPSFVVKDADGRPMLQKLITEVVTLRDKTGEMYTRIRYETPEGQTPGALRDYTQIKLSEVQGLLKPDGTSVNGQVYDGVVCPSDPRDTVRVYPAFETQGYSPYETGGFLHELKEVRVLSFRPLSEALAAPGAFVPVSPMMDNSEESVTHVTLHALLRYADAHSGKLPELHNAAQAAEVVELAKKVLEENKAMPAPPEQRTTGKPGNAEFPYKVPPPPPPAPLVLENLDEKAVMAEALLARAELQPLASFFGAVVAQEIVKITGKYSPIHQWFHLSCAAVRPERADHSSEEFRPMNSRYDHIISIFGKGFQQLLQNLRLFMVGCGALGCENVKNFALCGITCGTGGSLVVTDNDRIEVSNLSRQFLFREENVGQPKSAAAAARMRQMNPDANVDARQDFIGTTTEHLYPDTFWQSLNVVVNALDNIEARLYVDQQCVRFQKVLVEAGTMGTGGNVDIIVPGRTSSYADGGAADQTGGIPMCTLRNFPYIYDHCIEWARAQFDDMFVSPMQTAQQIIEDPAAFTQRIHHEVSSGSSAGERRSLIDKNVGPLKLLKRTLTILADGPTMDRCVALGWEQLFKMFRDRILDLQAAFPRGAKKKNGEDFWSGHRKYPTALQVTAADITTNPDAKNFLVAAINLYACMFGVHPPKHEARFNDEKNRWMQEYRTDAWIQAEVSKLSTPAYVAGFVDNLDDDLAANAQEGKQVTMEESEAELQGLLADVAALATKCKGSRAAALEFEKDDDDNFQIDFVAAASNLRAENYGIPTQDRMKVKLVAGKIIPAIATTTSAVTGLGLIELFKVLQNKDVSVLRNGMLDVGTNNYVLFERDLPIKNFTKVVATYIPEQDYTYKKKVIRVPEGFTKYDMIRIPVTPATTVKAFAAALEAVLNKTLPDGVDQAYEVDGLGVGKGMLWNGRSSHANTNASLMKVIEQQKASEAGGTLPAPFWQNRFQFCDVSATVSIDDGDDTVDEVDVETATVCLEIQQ
Put plainly: Leishmania donovani Ubiquitin Activating Enzyme (LdE1). Particulars: 30 µM. Type of test: functional.

The target in test [3] is AMP-activated protein kinase, AMPK (Homo sapiens) (UniProt P54646+O43741+P54619+Q9UGJ0+Q9Y478+Q13131+Q9UGI9). Put plainly: AMP-dependent Kinase enzyme assay. An in vitro enzyme assay that detects ADP turnover that is directly proportional to AMPK activity. This uses naive AMPK that is activated during the assay with MK-8722. Type of test: functional. Particulars: 30 µM.

Test [4] has as its target Sialic acid-binding Ig-like lectin 9 (Homo sapiens) (UniProt Q9Y336). Put plainly: Hs-Siglec9 ALPHAscreen SOP 20170721. Particulars: 10 µM. In general terms: Bead proximity is the source of the signal in Alpha formats.
In a further test the test system is Trypanosoma cruzi. Put plainly: Trypanosoma cruzi phosphomannomutase and mannose-1-phosphate guanylyltransferase assay. Type of test: functional. Particulars: 10 µM.
In test [5] the target is T2, Arginase-2, mitochondrial (Homo sapiens) (UniProt P78540).
T2 sequence (whole entry): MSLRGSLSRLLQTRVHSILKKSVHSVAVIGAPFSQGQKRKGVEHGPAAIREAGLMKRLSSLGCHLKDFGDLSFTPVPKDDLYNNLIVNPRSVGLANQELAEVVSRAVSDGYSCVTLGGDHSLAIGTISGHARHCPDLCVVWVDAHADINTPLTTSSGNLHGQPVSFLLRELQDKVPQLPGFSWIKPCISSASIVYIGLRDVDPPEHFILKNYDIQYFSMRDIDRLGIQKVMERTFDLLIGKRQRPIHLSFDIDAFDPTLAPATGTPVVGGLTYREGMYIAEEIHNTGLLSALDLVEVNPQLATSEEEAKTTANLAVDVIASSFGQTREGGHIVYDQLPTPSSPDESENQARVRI
Briefly: in vitro enzyme assay to detect the production of urea directly proportional to the activity of Arginase II. Also: in the data most compounds retested in dose-response had high values. Particulars: 33.3 µM. Type of test: functional.

The target in test [6] is T3, Proteasome subunit beta (Trypanosoma cruzi) (UniProt O96673).
T3 sequence (whole entry): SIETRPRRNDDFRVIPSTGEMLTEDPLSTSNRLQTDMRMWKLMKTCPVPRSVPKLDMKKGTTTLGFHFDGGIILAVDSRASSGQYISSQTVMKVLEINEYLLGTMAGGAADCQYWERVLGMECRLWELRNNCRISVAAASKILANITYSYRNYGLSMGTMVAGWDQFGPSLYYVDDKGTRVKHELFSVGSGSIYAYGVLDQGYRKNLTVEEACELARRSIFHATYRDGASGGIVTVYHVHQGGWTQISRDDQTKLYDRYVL
Put plainly: Trypanosoma cruzi proteasome chymotrypsin-like activity (TcProtChymo) assay. Also: in the data most compounds retested in dose-response had high values. Particulars: 9.37 µM. Type of test: functional.

Another test is filed under the species Homo sapiens. Put plainly: To identify inhibition of the IFN signalling (Jak-Stat) pathway via expression of an eGFP reporter gene under the control of an IFN-stimulated response element (ISRE) containing MxA promoter. Type of test: functional. Particulars: 30 µM. In general terms: A reporter such as luciferase makes a cellular process visible.
The target in test [7] is T4, Tyrosyl-tRNA synthetase, putative (Trypanosoma cruzi (strain CL Brener)) (UniProt Q4DSP6).
T4 sequence (whole entry): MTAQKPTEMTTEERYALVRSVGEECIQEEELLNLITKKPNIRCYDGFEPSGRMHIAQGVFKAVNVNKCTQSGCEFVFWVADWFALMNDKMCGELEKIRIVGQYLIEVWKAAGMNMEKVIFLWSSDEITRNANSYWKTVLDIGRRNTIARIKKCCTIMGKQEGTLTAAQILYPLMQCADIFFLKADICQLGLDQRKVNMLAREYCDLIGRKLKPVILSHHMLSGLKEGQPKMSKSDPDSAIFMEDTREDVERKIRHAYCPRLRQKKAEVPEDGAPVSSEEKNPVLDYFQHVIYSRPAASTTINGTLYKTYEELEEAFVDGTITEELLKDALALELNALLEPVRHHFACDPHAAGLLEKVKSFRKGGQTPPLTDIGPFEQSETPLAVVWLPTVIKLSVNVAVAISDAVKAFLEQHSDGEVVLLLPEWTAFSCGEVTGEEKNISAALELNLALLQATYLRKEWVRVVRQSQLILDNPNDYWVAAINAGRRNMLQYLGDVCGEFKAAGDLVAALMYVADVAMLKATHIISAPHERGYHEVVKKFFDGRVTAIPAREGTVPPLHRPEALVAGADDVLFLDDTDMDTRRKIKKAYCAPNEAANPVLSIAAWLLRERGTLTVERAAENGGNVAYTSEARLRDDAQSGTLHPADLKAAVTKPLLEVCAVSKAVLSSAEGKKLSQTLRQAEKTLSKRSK
Put plainly: Trypanosoma cruzi tyrosyl tRNA synthetase (TcYRS) _High Tyrosine SOP. Also: in the data most compounds retested in dose-response had high values. Type of test: functional. Particulars: 30 µM.

In test [8] the target is T4, Tyrosyl-tRNA synthetase, putative (Trypanosoma cruzi (strain CL Brener)). Put plainly: Trypanosoma cruzi tyrosyl tRNA synthetase (TcYRS) SOP. Particulars: 30 µM. Type of test: functional.
The target of test [9] is Chromo domain-containing protein 1 (Saccharomyces cerevisiae (strain ATCC 204508 / S288c) (Baker's yeast)) (UniProt P32657). Briefly: ScCHD-1 Enzyme Inhibition Assay. Also: in the data most compounds retested in dose-response had high values. Type of test: functional. Particulars: 30 µM.
Chain of Chromo domain-containing protein 1 (Saccharomyces cerevisiae (strain ATCC 204508 / S288c) (Baker's yeast)) (P32657 whole entry, the tested form may be a part): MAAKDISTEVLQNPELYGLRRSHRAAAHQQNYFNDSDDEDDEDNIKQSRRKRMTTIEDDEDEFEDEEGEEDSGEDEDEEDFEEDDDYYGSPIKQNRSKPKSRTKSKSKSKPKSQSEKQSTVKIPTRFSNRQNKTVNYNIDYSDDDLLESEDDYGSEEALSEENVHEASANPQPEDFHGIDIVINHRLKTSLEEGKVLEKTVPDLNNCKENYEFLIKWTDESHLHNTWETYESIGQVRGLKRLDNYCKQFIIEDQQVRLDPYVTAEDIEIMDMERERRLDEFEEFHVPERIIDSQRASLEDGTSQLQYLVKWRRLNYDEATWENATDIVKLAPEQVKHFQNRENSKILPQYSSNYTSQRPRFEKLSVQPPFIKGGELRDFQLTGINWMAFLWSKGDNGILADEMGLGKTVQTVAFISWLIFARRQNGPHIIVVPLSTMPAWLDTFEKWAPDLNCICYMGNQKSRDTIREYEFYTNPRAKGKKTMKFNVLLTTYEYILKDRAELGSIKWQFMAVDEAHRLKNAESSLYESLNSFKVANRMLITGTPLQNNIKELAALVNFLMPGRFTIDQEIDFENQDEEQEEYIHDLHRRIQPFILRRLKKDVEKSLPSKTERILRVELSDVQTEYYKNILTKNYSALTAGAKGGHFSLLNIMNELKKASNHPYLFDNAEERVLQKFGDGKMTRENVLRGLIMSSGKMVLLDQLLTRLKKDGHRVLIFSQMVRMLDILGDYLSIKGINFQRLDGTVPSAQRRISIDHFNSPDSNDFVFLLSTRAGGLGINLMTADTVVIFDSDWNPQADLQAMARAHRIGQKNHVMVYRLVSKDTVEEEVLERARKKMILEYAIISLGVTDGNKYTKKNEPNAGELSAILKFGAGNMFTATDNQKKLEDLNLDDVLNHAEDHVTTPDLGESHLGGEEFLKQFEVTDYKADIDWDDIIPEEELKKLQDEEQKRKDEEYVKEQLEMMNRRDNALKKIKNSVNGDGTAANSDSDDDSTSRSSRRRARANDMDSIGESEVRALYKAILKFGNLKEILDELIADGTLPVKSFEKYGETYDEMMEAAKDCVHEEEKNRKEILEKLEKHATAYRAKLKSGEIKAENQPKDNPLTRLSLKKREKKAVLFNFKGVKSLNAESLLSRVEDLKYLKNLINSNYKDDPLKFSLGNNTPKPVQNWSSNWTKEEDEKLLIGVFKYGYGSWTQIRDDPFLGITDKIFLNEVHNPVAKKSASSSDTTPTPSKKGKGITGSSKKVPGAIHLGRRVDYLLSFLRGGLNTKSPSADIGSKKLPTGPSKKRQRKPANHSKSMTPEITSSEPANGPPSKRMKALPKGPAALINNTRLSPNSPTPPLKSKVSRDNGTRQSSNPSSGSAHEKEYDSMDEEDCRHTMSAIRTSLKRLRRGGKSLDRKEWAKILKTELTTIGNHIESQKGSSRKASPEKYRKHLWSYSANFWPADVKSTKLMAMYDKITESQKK

Chain of Sialic acid-binding Ig-like lectin 9 (Homo sapiens) (Q9Y336 whole entry): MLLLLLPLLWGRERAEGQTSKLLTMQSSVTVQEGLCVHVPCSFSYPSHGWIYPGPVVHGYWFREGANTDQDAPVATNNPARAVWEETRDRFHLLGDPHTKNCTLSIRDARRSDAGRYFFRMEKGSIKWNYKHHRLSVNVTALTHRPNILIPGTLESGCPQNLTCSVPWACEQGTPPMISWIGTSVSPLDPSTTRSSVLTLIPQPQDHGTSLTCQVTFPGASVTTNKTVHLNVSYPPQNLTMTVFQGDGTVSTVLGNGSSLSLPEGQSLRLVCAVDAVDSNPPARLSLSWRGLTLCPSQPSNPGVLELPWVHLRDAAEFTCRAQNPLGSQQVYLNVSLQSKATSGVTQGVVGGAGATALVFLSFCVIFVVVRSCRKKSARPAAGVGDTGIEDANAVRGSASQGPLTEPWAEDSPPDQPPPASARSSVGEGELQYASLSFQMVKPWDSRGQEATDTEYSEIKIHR

Consider `CC(C)c1nn(C)c(N(C)C)c1CNCCC(=O)NC1CCCC1`, for which the Percent Effect in test [1] is -6.71%; in test [2], 21.1%; in test [3], -15.3%; in [4], 3.05%; in the test on Trypanosoma cruzi it was 10.4%; in test [5], 1.08%. In addition, the Percent Effect was 13.4% in [6]; -19.1% in the test listed under Homo sapiens; 7.39% in test [7]; 23.5% in test [8]; -6.05% in test [9].

In the case of `COc1ccc(Cl)cc1NCC(=O)NCCNc1cnccn1`, the Percent Effect in [1] was -3.85%; in test [2] it was -5.41%; in test [3], 2.13%; in test [4], 13.2%; in the test with Trypanosoma cruzi it was -2.17%; in [5] it was -2.4%. Also, the Percent Effect in test [6] is 3.96%; in the test listed under Homo sapiens, -1.56%; in test [7], 4.43%; in [8], 13.6%; in [9], -3.88%.

As for `O=C(NCc1cccnc1)C1=NOC2(CCN(S(=O)(=O)C3CC3)C2)C1` (stereo unspecified), the Percent Effect was -5.43% in test [1]; 13.3% in test [2]; -3.17% in test [3]; -2.3% in test [4]; 4.25% in the test with Trypanosoma cruzi; -41.4% in test [5]. For the same molecule, the Percent Effect was 5.81% in test [6]; -3.44% in the test filed under Homo sapiens; -3.12% in test [7]; 2.5% in [8]; -6.85% in test [9].

As for `O=C(NCc1ccco1)[C@H]1C[C@H]2OCC[C@H]2N(S(=O)(=O)C2CC2)C1`, the Percent Effect was -3.9% in test [1]; 8% in [2]; -0.23% in test [3]; 14.7% in [4]; -2.7% in the test with Trypanosoma cruzi; -26.7% in test [5]. Moreover, the Percent Effect in test [6] is 8.38%; in the test filed under Homo sapiens, -14%; in [7] it was -1.04%; in test [8], 15%; in test [9], -8.9%.

`CC(=O)c1cccc(OCCCC(=O)N(C)Cc2ccccn2)c1`: the Percent Effect is 0.239% in [1]; 0% in [2]; -2.92% in test [3]; 15.9% in test [4]; 4.25% with Trypanosoma cruzi; 2.86% in test [5]. Also, the Percent Effect in test [6] is 10.5%; in the test listed under Homo sapiens it was -7.21%; in test [7], -0.529%; in [8], 4.88%; in test [9], -9.86%.

With `Cc1nc2n(n1)CC(NCc1cc(Cl)c3c(c1)OCCCO3)CC2` (stereo unspecified), the Percent Effect in [1] was -6.19%; in test [2], 15.8%; in [3] it was -7.14%; in test [4], 11.4%; with Trypanosoma cruzi, 5.51%; in test [5], -1.44%. In addition, the Percent Effect in test [6] is 6.01%; in the test listed under Homo sapiens, 6.53%; in [7] it was 6.4%; in test [8], 25.9%; in test [9] it was -3.53%.

For `Cc1c(I)cccc1C(=O)NCC1(CO)CC1`, the Percent Effect was -4.35% in [1]; 13.5% in test [2]; -3.32% in test [3]; 13.5% in [4]; 7.14% in the test with Trypanosoma cruzi; 0.952% in test [5]. For the same molecule, the Percent Effect in test [6] is 1.38%; in the test filed under Homo sapiens it was -9.36%; in test [7], 0.529%; in [8], 14.6%; in [9] it was -4.29%.

For `CCN(CC)C(=O)Cn1ccc2cc(NC(=O)C3CC3)ccc21`, the Percent Effect in test [1] is -5.06%; in test [2], 15.8%; in test [3], -9.59%; in [4], 7.96%; in the test with Trypanosoma cruzi it was 6.39%; in test [5] it was -3.06%. Besides, the Percent Effect in [6] was 14.9%; in the test listed under Homo sapiens it was 4.68%; in test [7] it was 5.39%; in test [8], 21.9%; in [9], -12.7%.

With `COC(=O)c1ccc(C2CC(=O)Oc3cc(C)[nH]c(=O)c32)cc1` (stereo unspecified), the Percent Effect was -1.55% in test [1]; 6.67% in [2]; -1.14% in test [3]; 0.386% in test [4]; 4.71% in the test on Trypanosoma cruzi; -2.99% in test [5]. In addition, the Percent Effect is 7.58% in test [6]; -1.51% in the test filed under Homo sapiens; 6.35% in [7]; 5.13% in test [8]; -3.36% in [9].

With `CCSCCNC(=O)C(c1cccc(F)c1)N(C)C` (stereo unspecified), the Percent Effect in test [1] is -5.79%; in [2] it was 8.11%; in test [3], -0.968%; in test [4] it was -3.42%; with Trypanosoma cruzi, -4.44%; in [5] it was -0.952%. The Percent Effect in [6] is 13.8%; in the test filed under Homo sapiens, 20.7%; in test [7], 6.88%; in test [8], 7.32%; in test [9], -3.55%.

With `Cn1cc(C(=O)N2C[C@@H]3COC[C@]3(COCc3cccnc3)C2)cn1`, the Percent Effect is 0.921% in test [1]; 13% in test [2]; 7.58% in test [3]; 1.08% in test [4]; -4.83% in the test on Trypanosoma cruzi; 11% in test [5]. The Percent Effect in test [6] was 17.4%; in the test listed under Homo sapiens, 3.89%; in test [7] it was 0%; in [8], 8.97%; in [9] it was -5.24%.
